Screens deposited in PubChem by National Center for Advancing Translational Sciences (NCATS).
NPC1 promoter act: qHTS Assay for NPC1 Promoter Activators | Huh7 NPC1 promoter luciferase reporter, 24 h | Potency, µM (top dose mostly 9.22 µM), inactives show at the top dose activation, hits mostly activators | 320,000 tested, 2.4% active; note: % of control where 0% means no effect; nearly all actives have a fitted effect of over 60% in size
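Stable NPC1-promoter luciferase Huh7 line; cpd (DMSO) 24 h, 37 °C, 5% CO2; Amplite luciferase reagent 10 min RT; luminescence readout. qHTS format.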
Rab9 promoter act: qHTS Assay for Rab9 Promoter Activators; Huh7 Rab9 promoter-luciferase reporter, luminescence, 24 h; Potency, µM (titrated, usually from 9.22 µM), for inactives: at the top dose activation, negative = inhibition, hits mostly activators; 320,000 tested, 2.8% active; AID 485297, 2010; note: % of control where 0% means no effect; nearly all actives have a fitted effect of over 60% in size
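Cells were plated at 1500 per well in reduced-serum medium with 10% FBS and left 2 h. Compound in DMSO was then added for 24 h at 37 °C. Reporter signal was read by luminescence after 10 min with luciferase detection reagent.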
Luc counter: Counterscreen for Luciferase (Kinase-Glo TM) Inhibition; Luciferin 4-monooxygenase (Photuris pensylvanica), Q27757; 200,000 tested, 0.28% active; Potency, µM (doses to about 38.3 µM), without a hit: top-dose activity change, negative = inhibition, hits mostly inhibitors; AID 1379, 2008; Kinase-Glo luciferase, ATP luminescence, 8 min; note: % is set by controls: 0 for no effect and ±100 for the full control effect; nearly all actives have a fitted effect of over 60% in size
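Recombinant Kinase-Glo luciferase, 10 uM ATP (linear range), luciferin; imidazole pH 7.2 / KCl / MgCl2 / Tween / BSA buffer; 8 min RT; luminescence.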
SMN2 splice up: qHTS Assay for Enhancers of SMN2 Splice Variant Expression | Potency, µM (doses to about 46.1 µM), inactives show top-dose activity change, positive = activation, actives largely listed as activators | 210,000 tested, 2.8% active | HEK293 SMN2-luciferase splicing reporter, luminescence, 30-36 h; note: % of control where 0% means no effect; nearly all actives have a fitted effect of over 55% in size
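qHTS luciferase splicing reporter: luminescence rises when SMN2 exon 7 is included in transfected HEK293 cells. Compound exposure lasted 30-36 h at 37C, with 4.5 mM final sodium butyrate as control, followed by a ONE-Glo read.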
FLuc counter: qHTS profiling assay for firefly luciferase inhibitor/activator using purifed enzyme and Km concentrations of substrates (counterscreen for miR-21 project). Luciferin 4-monooxygenase (Photinus pyralis), P08659. purified FLuc, Km substrates, luminescence inhibition. Potency, µM (top dose mostly 57.5 µM), without a hit: at the top dose activity change, negative = inhibition, usual class: inhibitors. AID 588342, 2011. 360,000 tested, 6.9% active;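 note: plate controls were vehicle for no effect and reference inhibitor for full effect; nearly all actives have a fitted effect of over 55% in size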
Target sequence (P08659 whole entry, looked up): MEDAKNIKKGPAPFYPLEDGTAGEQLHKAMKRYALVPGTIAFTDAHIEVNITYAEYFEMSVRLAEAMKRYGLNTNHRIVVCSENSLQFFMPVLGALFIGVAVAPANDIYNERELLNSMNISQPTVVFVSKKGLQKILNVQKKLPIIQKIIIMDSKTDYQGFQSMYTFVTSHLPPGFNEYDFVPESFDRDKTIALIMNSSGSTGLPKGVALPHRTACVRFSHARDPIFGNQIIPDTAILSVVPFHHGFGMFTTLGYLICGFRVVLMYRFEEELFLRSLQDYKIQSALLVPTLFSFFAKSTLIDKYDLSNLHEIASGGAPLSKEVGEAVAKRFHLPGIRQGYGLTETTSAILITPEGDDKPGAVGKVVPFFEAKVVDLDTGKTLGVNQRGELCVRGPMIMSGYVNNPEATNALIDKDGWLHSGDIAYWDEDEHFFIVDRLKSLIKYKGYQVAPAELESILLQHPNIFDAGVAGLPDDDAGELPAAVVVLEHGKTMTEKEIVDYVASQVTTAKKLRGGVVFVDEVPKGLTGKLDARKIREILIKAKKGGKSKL
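Biochemical qHTS of compounds, final roughly 60 µM downward over six points, against 10 nM purified firefly luciferase using Km concentrations of substrates (10 uM D-luciferin, 10 uM ATP) in Tris acetate pH 7.5 buffer; luminescence output.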
ELG1 genotox: qHTS screen for small molecules that induce genotoxicity in human embryonic kidney (HEK293T) cells expressing luciferase-tagged ELG1. HEK293T ELG1-luciferase reporter, luminescence, 16 h. Potency, µM (titrated, usually from 46 µM), for inactives: top-dose activity change, positive = activation, most hits filed as activators. 330,000 tested, 1.3% active; note: % of control where 0% means no effect; nearly all actives have a fitted effect of over 60% in size
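Genotoxicity was scored as increased ELG1-luciferase reporter signal, measured by ONE-Glo luminescence (30 min, room temperature). Compound or vehicle exposure of the HEK293T reporter cells lasted 16 hr at 37°C.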
* = called active by the depositor; [ ] = remark or other dose. In the library only some 7.5% were active in any assay of this set; here they are far more common. Calls come from the whole dose curve; as a rule, active = well fitted curve in the direction sought with a large enough effect; inconclusive = small, poorly fitted or top-dose-only effect, or another doubt; inactive = no such curve, though single readings can be large; an effect the other way counts as inactive or inconclusive. Potency is the fitted concentration of half-maximal effect.

Nc1cccc2c1C(=O)N(C(=O)/C=C/c1ccc(F)cc1)C2=O was read as NPC1 promoter act -5.0%, Rab9 promoter act -10.7%, Luc counter -1.9%, SMN2 splice up -3.1%, FLuc counter 10.7µM* and ELG1 genotox 12.2%.
Screening COc1ccc(-c2nc(CN3CCC(C(=O)NCc4ccc(C)cc4)CC3)c(C)o2)cc1OC returned SMN2 splice up -4.9% and FLuc counter -3.2%.
For O=C1CC(c2ccccc2)Cc2[nH]c(=O)c(-c3nc(-c4ccc(Cl)cc4)cs3)cc21 (configuration not stated) the results were SMN2 splice up -2.4% and FLuc counter 3.8%.
Screening O=C(NC(=S)Nc1ccc2c(c1)OCCO2)c1cccc2ccccc12 returned NPC1 promoter act 12.1%, Rab9 promoter act 22.2%, Luc counter -0.8%, SMN2 splice up inconclusive, FLuc counter 15.1µM* and ELG1 genotox 16.0%.
CCn1c(=O)cc(OCC(=O)N(C)c2cc(Cl)ccc2C)c2ccccc21 was read as SMN2 splice up 11.8% and FLuc counter 1.0%.
Screening O=C(O)c1ccc(N=N/C(=N\Nc2ccc(C(=O)O)cc2)c2ccccc2)cc1 returned NPC1 promoter act inconclusive, Rab9 promoter act inconclusive, FLuc counter 16.9µM* and ELG1 genotox 12.1%.
Screening CC(=O)NCc1ccc2[nH]c(C)cc2c1 returned NPC1 promoter act -0.6%, Rab9 promoter act -2.7%, Luc counter 1.7%, SMN2 splice up 1.8%, FLuc counter -2.4% and ELG1 genotox 7.0%.
`O=C(O)/C=C\c1ccc(Cn2ccnc2)cc1` gave Luc counter 3.9%[17.1 µM] and SMN2 splice up -0.3%[20.6 µM].
Screening COc1ccccc1/C=C/C(=O)Nc1ccc(S(=O)(=O)Nc2cc(C)on2)cc1 returned NPC1 promoter act -0.8%, Rab9 promoter act 3.1%, FLuc counter 23.9µM* and ELG1 genotox 14.4%.
Cc1nn(-c2nnc(NC3CCCCC3)nn2)c(C)c1Br was read as NPC1 promoter act 2.24µM*, Rab9 promoter act 2.24µM*, Luc counter -23.6%, SMN2 splice up 12.6µM*, FLuc counter 4.26µM* and ELG1 genotox 18.4µM*.
`COc1cccc(N2CCN(c3nc4ccc(C(=O)c5ccccc5)cc4n4c(C)nnc34)CC2)c1` gave FLuc counter -1.6%.
For Brc1ccc(-c2cn3nc4c(nc3n2)CCCC4)cc1 the results were NPC1 promoter act 0.1µM*, Rab9 promoter act 0.282µM*, Luc counter inconclusive, SMN2 splice up 3.98µM*, FLuc counter 0.269µM* and ELG1 genotox inconclusive.
Screening Cc1nc(-c2ccccc2)sc1-c1ccnn1C returned NPC1 promoter act inconclusive, Rab9 promoter act 2.24µM*, Luc counter 4.1%, SMN2 splice up 12.6µM*, FLuc counter 4.78µM* and ELG1 genotox inconclusive.
Screening CCOC(=O)c1c(-c2ccc(C)cc2)csc1NC(=O)c1cc(=O)c2cc(C)c(C)cc2o1 returned SMN2 splice up 0.2% and FLuc counter 0.3%.
Clc1ccccc1Cn1cccc1C1=NC(Cc2ccccc2)CO1 (configuration not stated) was read as SMN2 splice up -25.6% and FLuc counter 4.8%.
For CCOC(=O)N1CCC(N2Cc3cccc(C(=O)Nc4ccc(CC)cc4)c3C2=O)CC1 the results were NPC1 promoter act 0.3%, Rab9 promoter act 0.6%, Luc counter 17.4%, SMN2 splice up 6.7%, FLuc counter 12µM* and ELG1 genotox -15.4%.
CC1Sc2ccc(C(=O)Nc3ncccc3O)cc2NC1=O (configuration not stated) was read as NPC1 promoter act 1.26µM*, Rab9 promoter act 0.891µM*, FLuc counter 7.57µM* and ELG1 genotox inconclusive.
`CN(C)c1cc(N/N=C\c2ccccc2)nc(N(C)C)n1` gave NPC1 promoter act 10.5%, Rab9 promoter act -10.0%, Luc counter -2.0%, FLuc counter inconclusive and ELG1 genotox -8.0%.
Screening CC(C)NC(=O)N(Cc1ccccc1)Cc1cccs1 returned NPC1 promoter act 1.5%, Rab9 promoter act -1.9%, FLuc counter -0.1% and ELG1 genotox -3.1%.
For CCC(=O)N1CCc2cc(S(=O)(=O)NC(CC(C)C)C(=O)Nc3ccc(CC)cc3)ccc21 (configuration not stated) the results were SMN2 splice up 16.2% and FLuc counter -1.7%.
`CC1CCCCN1C(=O)COC(=O)/C=C/c1ccc2ccccc2n1` (configuration not stated) gave NPC1 promoter act 2.8%, Rab9 promoter act 0.1%, Luc counter -3.2%, SMN2 splice up -20.0%, FLuc counter inconclusive and ELG1 genotox -3.6%.
For CC(C)(C)C(=O)OCOP(=O)(OCOC(=O)C(C)(C)C)C(C)(Oc1ccc(O)cc1)P(=O)(OCOC(=O)C(C)(C)C)OCOC(=O)C(C)(C)C the results were Luc counter -8.2%[39.9 µM].
For c1ccc2c(N3CCOCC3)c3c(nc2c1)CCC3 the results were NPC1 promoter act -4.4%, Rab9 promoter act -1.7%, FLuc counter 0.5% and ELG1 genotox -7.6%.
`CCOC(=O)Cn1cnc2c(sc3nc(C)cc(C)c32)c1=O` gave NPC1 promoter act inconclusive, Rab9 promoter act inconclusive, FLuc counter 12µM* and ELG1 genotox inconclusive.
For COc1ccc(C(=O)N/N=C/c2cccc3cccnc23)cc1 the results were NPC1 promoter act -3.7%, Rab9 promoter act -10.3%, Luc counter -5.2%, SMN2 splice up -14.0%, FLuc counter 7.57µM* and ELG1 genotox 2.0%.
Screening Fc1ccccc1N1CCN(c2cnc3ccccc3n2)CC1 returned Luc counter -2.7%, SMN2 splice up 2.82µM* and FLuc counter 2.13µM*.
Screening c1ccc(-c2cn3nc4c(nc3n2)CCCC4)cc1 returned NPC1 promoter act 0.112µM*, Rab9 promoter act 0.126µM*, Luc counter 14.1µM*, SMN2 splice up 0.501µM*, FLuc counter 0.301µM* and ELG1 genotox 0.13µM*.
